# Laboratory results published in PubChem BioAssay AID2507 (National Center for Advancing Translational Sciences (NCATS), 2010).
# Inconclusive results are not listed. Entries that show only a call come without a potency. The source made the active and inactive calls. Calls come from the whole dose curve; as a rule, active = well fitted inhibition curve with a large enough effect; inconclusive = small, poorly fitted or top-dose-only effect, or effect the other way; inactive = flat fitted curve, though single readings scatter.
# Assay: Secondary Assay for General miRNAs Modulators and/or Inhibitors/Activators of miR-21: miR-30 Firefly Luciferase Assay
# Details: HeLa miR-30 FLuc reporter, luminescence, 48 h; series mostly up to 38.3 µM
# Excerpt: MLSCN Grant: 1 R21 NS059478-01 Assay Provider: Qihong Huang, The Wistar Institute NCGC Assay Overview: MicroRNAs (miRNAs) are endogenously encoded small (~20-25 nucleotides), nonprotein-coding RNAs that are involved in post-transcriptional repression of target messenger RNAs (mRNAs) (Le and Hannon, 2004). Estimated to be involved in the regulation of 30% of all protein-coding mRNAs (Filipowicz et al., 2008), miRNAs play a significant role in many biological processes including cellular differentiation and tissue development (Ghildiyal and Zamore, 2009). […] Compounds active in the miR-21 FLuc assay were clustered using Leadscope and active chemical series were prioritized based on chemical properties, potential for medicinal chemistry optimization, and SAR. Within each chemical series, representative compounds were re-acquired to test for activity in a secondary assay based on the quality of their CRC, efficacy, and potency. The secondary assay to determine if compounds active in the miR-21 FLuc assay were potentially specific for miR-21 and were not general modulators of the miRNA pathway was another cell-based FLuc reporter gene assay, this time targeting miR-30. Compounds found active in both the miR-21 FLuc and miR-30 FLuc assays are not considered miR-21 specific compounds, and may be general miRNA modulators.
# NCGC Assay Protocol Summary: Reagents: HeLa cells stably expressing firefly luciferase (FLuc) under the control of a CMV promoter (upstream) and a miR-30 binding sequence directly downstream of the gene. These cells also stably express miR-30. Control compounds used were compound C3 (provided by collaborator), N6-phenyladenosine (MP Biomedicals, 0215379625), and DMSO. Assay Summary: 6uL of HeLa miR-30-FLuc cells in assay buffer (DMEM, Invitrogen #21063-029; 10% FBS, HyClone #SH30071.03) were dispensed at 1000cells/well (1.7 x 10^5 cells/mL) into Greiner solid-white TC-treated 1536-well plates using a Multidrop Combi (Thermo Fisher Scientific). Plates were incubated for one hour at 37 degree Celsius, 95% humidity, 5% CO2. These assay plates were then treated with 23nL of compound or DMSO using a Kalypsys pin tool, which allows for delivery of a 24-point titration of each compound to the assay plate, with a final compound concentration ranging from approximately 40uM to 5pM. Assay plates were then incubated for 48 hours. After incubation, plates were allowed to come to RT for one hour prior to delivery of 3uL of 3X luciferase detection reagent. After a 15 minute incubation to allow for cell lysis, luciferase activity was measured using a ViewLux CCD imager (PerkinElmer), with an average exposure time of 2-12 seconds. Keywords: NIH Roadmap, MLPCN, MLSMR, qHTS, miR-21, miR-30, microRNA, firefly luciferase, FLuc.
row,Compound,Potency
1,O=C(CSc1nnc(-c2ccncc2)o1)Nc1nncs1,inactive
